PubChem BioAssay AID1159580 (chemical genetic matrix, 2015)
About 2,000 (36%) of roughly 5,500 compounds were called active. About 18% were inconclusive and are not listed. Cut-off read from the data, not from the text of the source: active = normalized growth mostly below about 0.91 (no sharp cut-off); inconclusive = no clear call, values can overlap the other calls; inactive = mostly above about 0.92. The list shows a part of the results.

Test: chemical genetic growth profiling, strain panel (AID 1159580);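 note: tested at 20 µM; growth read once vehicle control cultures reached saturation at 30 °C; 1 = growth at the plate median or of vehicle wells; lower values mean less growth of the strain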
Conditions: S. cerevisiae deletion strains, growth OD

Measured: normalized growth

COc1ccccc1N1CCN(Cc2ccc(F)cc2)CC1
inactive: locus YAL013W, strain DEP1, hits give low values 1.02 | locus YBR229C, strain ROT2, hits give low values 0.993 | locus YCL061C, strain MRC1, hits give low values 1 | locus YDL101C, strain DUN1, hits give low values 0.992 | locus YDR150W, strain NUM1, hits give low values 1.02 | locus YEL061C, strain CIN8, hits give low values 1.01 | locus YGR078C, strain PAC10, hits give low values 1.01 | locus YHR030C, strain SLT2, hits give low values 1.06 | locus YHR087W, strain rtc3, hits give low values 1.01 | locus YJL187C, strain SWE1, hits give low values 1.02 | locus YJR043C, strain POL32, hits give low values 1.01 | locus YJR075W, strain HOC1, hits give low values 0.983 | locus YKL190W, strain CNB1, hits give low values 1.02 | locus YLR039C, strain RIC1, hits give low values 0.987 | locus YLR058C, strain SHM2 (second series), hits give low values 1.02 | locus YLR085C, strain ARP6, hits give low values 1.04 | locus YLR262C, strain YPT6, hits give low values 1.01 | locus YML094W, strain GIM5, hits give low values 1 | locus YMR219W, strain ESC1, hits give low values 1.01 | locus YMR263W, strain SAP30, hits give low values 1.01 | locus YNL128W, strain TEP1, hits give low values 1.02 | locus YNL153C, strain GIM3, hits give low values 0.997 | locus YNL298W, strain CLA4 (second series), hits give low values 1.05 | locus YNL322C, strain KRE1, hits give low values 1 | locus YNR030W, strain Alg12, hits give low values 1.04 | locus YPL055C, strain LGE1, hits give low values 1 | locus YPL241C, strain CIN2, hits give low values 0.998 | locus YPR135W, strain CTF4, hits give low values 1
